Experiment [1] is described as follows: NCI Yeast Anticancer Drug Screen. Data for the rad50 strain (AID 155).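 Also: 0% = growth of vehicle-only cultures of the same strain.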 The note with it: S. cerevisiae rad50 strain growth inhibition, hits give high values. The procedure, abridged:
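Relative growth inhibition (compound vs vehicle) was measured in yeast with a defined repair-gene alteration.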

The nature of experiment [2]: NCI Yeast Anticancer Drug Screen. Data for the mec2-1 strain (AID 157). Conditions: S. cerevisiae mec2-1 strain, hits give high values. The procedure, abridged:
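Yeast mec2-1 mutant treated with compound. Readout: growth inhibition vs vehicle controls.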

The nature of experiment [3]: NCI Yeast Anticancer Drug Screen. Data for the sgs1 mgt1 strain (AID 161).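 Also: 0% = growth of cultures given vehicle only.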 The note with it: S. cerevisiae sgs1 mgt1 strain, hits give high values. The procedure, abridged:
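Read-out: growth inhibition vs vehicle controls. Cells: mutant yeast strain deficient in DNA damage repair.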

Experiment [4] can be described thus: NCI Yeast Anticancer Drug Screen. Data for the cln2 rad14 strain (AID 165).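 Also: 0% = growth equal to vehicle treated cultures.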 Conditions: S. cerevisiae cln2 rad14 strain, hits give high values. The procedure, abridged:
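cln2 rad14 yeast strain; compound exposure; growth inhibition read vs vehicle controls.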

Experiment [5] in a line: NCI Yeast Anticancer Drug Screen. Data for the bub3 strain (AID 167). Conditions: S. cerevisiae bub3 mutant strain, hits give high values. The procedure, abridged:
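Screening used yeast with an engineered genetic alteration affecting cell cycle control. Compound-exposed cultures were compared with vehicle cultures, and reduced growth was taken as inhibition.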

Experiment [6] is described as follows: NCI Yeast Anticancer Drug Screen. Data for the mlh1 rad18 strain (AID 175). Conditions: S. cerevisiae mlh1 rad18 strain growth inhibition, hits give high values. Put shortly:
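Yeast w/ defined DNA-repair lesions; compound exposure; growth vs vehicle controls → % inhibition.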

Where [7] appears, read: at 5.0 µM (retest, dose inferred, filed as 0.5).
The mark [8] stands for this setting: at 50.0 µM (retest, dose inferred, filed as 5.0).

The structures appear in SMILES notation. The panel holds about 79,000 compounds, 15% with a hit somewhere; the sample as a whole holds those more often. Unmarked numbers belong to inactive results. Activity calls are given as the source filed them. Rule as the data show it: active = growth inhibition above about 70%; inactive = the rest.

Consider `N#C/C=C(\c1ccccc1)c1c[nH]c2ccccc12`, for which the growth inhibition is -144% in experiment [1] (setting [7]); 97% (active) in experiment [1] (setting [8]); 97.5% (active) in experiment [1] (at 50.0 µM); -46% in experiment [2] (setting [7]); 99% (active) in experiment [2] (setting [8]); 98.1% (active) in experiment [2] (at 50.0 µM). Also, the growth inhibition was -62% in experiment [3] (setting [7]); 98% (active) in experiment [3] (setting [8]); 98.7% (active) in experiment [3] (at 50.0 µM); -58% in experiment [4] (setting [7]); 98% (active) in experiment [4] (setting [8]); 95.8% (active) in experiment [4] (at 50.0 µM). The growth inhibition is -63% in experiment [5] (setting [7]); 97% (active) in experiment [5] (setting [8]); 97% (active) in experiment [5] (at 50.0 µM); -120% in experiment [6] (setting [7]); 98% (active) in experiment [6] (setting [8]); 98.2% (active) in experiment [6] (at 50.0 µM).
For `CCOC1(OCC)Oc2c(Cl)c(Cl)c(Cl)c(Cl)c2OC1(OCC)OCC`, the growth inhibition in experiment [1] (setting [7]) is 11%; in experiment [1] (setting [8]), 97% (active); in experiment [1] (at 50.0 µM), 98.3% (active); in experiment [2] (setting [7]), 13%; in experiment [2] (setting [8]), 98% (active); in experiment [2] (at 50.0 µM), 98.9% (active). Also, the growth inhibition in experiment [3] (setting [7]) was 12%; in experiment [3] (setting [8]), 96% (active); in experiment [3] (at 50.0 µM), 98.5% (active); in experiment [4] (setting [7]) it was 16%; in experiment [4] (setting [8]), 97% (active); in experiment [4] (at 50.0 µM) it was 97.4% (active). Further, the growth inhibition in experiment [5] (setting [7]) is 13%; in experiment [5] (setting [8]), 97% (active); in experiment [5] (at 50.0 µM), 98% (active); in experiment [6] (setting [7]) it was 14%; in experiment [6] (setting [8]), 96% (active); in experiment [6] (at 50.0 µM), 98.7% (active).
Take `Cc1[nH]nc(-c2ccon2)c1N=O`: the growth inhibition is 12% in experiment [1] (setting [7]); 61% in experiment [1] (setting [8]); 68.7% in experiment [1] (at 50.0 µM); -28% in experiment [2] (setting [7]); 66% in experiment [2] (setting [8]); 28.8% in experiment [2] (at 50.0 µM). Further, the growth inhibition is 16% in experiment [3] (setting [7]); 80% (active) in experiment [3] (setting [8]); -1.75% in experiment [3] (at 50.0 µM); 22% in experiment [4] (setting [7]); 48% in experiment [4] (setting [8]); 4.65% in experiment [4] (at 50.0 µM). The growth inhibition in experiment [5] (setting [7]) was 56%; in experiment [5] (setting [8]) it was 90% (active); in experiment [5] (at 50.0 µM), 78.7% (active); in experiment [6] (setting [7]), 64%; in experiment [6] (setting [8]) it was 93% (active); in experiment [6] (at 50.0 µM), 58.4%.
Take `C/C(=N/O)c1cc([N+](=O)[O-])c(O)cc1O`: the growth inhibition in experiment [1] (setting [7]) is -27%; in experiment [1] (setting [8]) it was 70% (active); in experiment [1] (at 50.0 µM), 86.7% (active); in experiment [2] (setting [7]), -10%; in experiment [2] (setting [8]) it was 76% (active); in experiment [2] (at 50.0 µM), 84.9% (active). Moreover, the growth inhibition in experiment [3] (setting [7]) was -15%; in experiment [3] (setting [8]) it was 80% (active); in experiment [3] (at 50.0 µM), 89.2% (active); in experiment [4] (setting [7]), -6%; in experiment [4] (setting [8]) it was 44%; in experiment [4] (at 50.0 µM) it was 61.1%. Besides, the growth inhibition in experiment [5] (setting [7]) is -35%; in experiment [5] (setting [8]), 76% (active); in experiment [5] (at 50.0 µM), 86.5% (active); in experiment [6] (setting [7]) it was -16%; in experiment [6] (setting [8]), 80% (active); in experiment [6] (at 50.0 µM) it was 85.8% (active).
For the compound `CCOC(C)c1ccccc1` (stereo not given), the growth inhibition in experiment [1] (setting [7]) is 39%; in experiment [1] (setting [8]), 90% (active); in experiment [1] (at 50.0 µM), -37%; in experiment [2] (setting [7]) it was 42%; in experiment [2] (setting [8]), 99% (active); in experiment [2] (at 50.0 µM) it was -5.85%. The growth inhibition in experiment [3] (setting [7]) was 16%; in experiment [3] (setting [8]), 62%; in experiment [3] (at 50.0 µM) it was 30.8%; in experiment [4] (setting [7]), 10%; in experiment [4] (setting [8]) it was 59%; in experiment [4] (at 50.0 µM) it was -16.9%. Moreover, the growth inhibition was 19% in experiment [5] (setting [7]); 99% (active) in experiment [5] (setting [8]); -0.8% in experiment [5] (at 50.0 µM); 64% in experiment [6] (setting [7]); 99% (active) in experiment [6] (setting [8]); -0.2% in experiment [6] (at 50.0 µM).
As to `CCC(=O)OCC(=O)c1ccc(-c2ccccc2)cc1`, the growth inhibition is -9% in experiment [1] (setting [7]); -20% in experiment [1] (setting [8]); -5.1% in experiment [1] (at 50.0 µM); -8% in experiment [2] (setting [7]); 1% in experiment [2] (setting [8]); -3.7% in experiment [2] (at 50.0 µM). Besides, the growth inhibition is -2% in experiment [3] (setting [7]); 18% in experiment [3] (setting [8]); 3% in experiment [3] (at 50.0 µM); 33% in experiment [4] (setting [7]); -56% in experiment [4] (setting [8]); -5.4% in experiment [4] (at 50.0 µM). Besides, the growth inhibition was 36% in experiment [5] (setting [7]); 10% in experiment [5] (setting [8]); 57.1% in experiment [5] (at 50.0 µM); -8% in experiment [6] (setting [7]); 1% in experiment [6] (setting [8]); -1.05% in experiment [6] (at 50.0 µM).
`Cc1ccc(S(=O)(=O)Nc2ccc3c(c2)C(=O)c2ccccc2-3)cc1`: the growth inhibition in experiment [1] (setting [7]) was 14%; in experiment [1] (setting [8]), 90% (active); in experiment [1] (at 50.0 µM) it was 91.7% (active); in experiment [2] (setting [7]), 6%; in experiment [2] (setting [8]), 93% (active); in experiment [2] (at 50.0 µM), 91.4% (active). The growth inhibition in experiment [3] (setting [7]) is 7%; in experiment [3] (setting [8]), 95% (active); in experiment [3] (at 50.0 µM), 91.3% (active); in experiment [4] (setting [7]), -5%; in experiment [4] (setting [8]), 89% (active); in experiment [4] (at 50.0 µM), 58.5%. The growth inhibition was 6% in experiment [5] (setting [7]); 94% (active) in experiment [5] (setting [8]); 93.7% (active) in experiment [5] (at 50.0 µM); 17% in experiment [6] (setting [7]); 94% (active) in experiment [6] (setting [8]); 84.9% (active) in experiment [6] (at 50.0 µM).
`COc1ccc(OC)c2c(C(=O)O)c(C(C)c3ccccc3)ccc12` (stereo not given): the growth inhibition was -1% in experiment [1] (setting [7]); 70% (active) in experiment [1] (setting [8]); 85.8% (active) in experiment [1] (at 50.0 µM); 3% in experiment [2] (setting [7]); 73% (active) in experiment [2] (setting [8]); 91.2% (active) in experiment [2] (at 50.0 µM). Also, the growth inhibition was 2% in experiment [3] (setting [7]); 64% in experiment [3] (setting [8]); 91.2% (active) in experiment [3] (at 50.0 µM); 1% in experiment [4] (setting [7]); 74% (active) in experiment [4] (setting [8]); 96.2% (active) in experiment [4] (at 50.0 µM). Moreover, the growth inhibition in experiment [5] (setting [7]) was -6%; in experiment [5] (setting [8]), 65%; in experiment [5] (at 50.0 µM), 81.7% (active); in experiment [6] (setting [7]), 3%; in experiment [6] (setting [8]) it was 75% (active); in experiment [6] (at 50.0 µM) it was 92.3% (active).
Regarding `CC(CN(CC(=O)O)CC(=O)O)N(CC(=O)O)CC(=O)O.[Cl][Pd][Cl]` (stereo not given), the growth inhibition in experiment [1] (setting [7]) was 27%; in experiment [1] (setting [8]) it was 89% (active); in experiment [1] (at 50.0 µM), 88.3% (active); in experiment [2] (setting [7]) it was 7%; in experiment [2] (setting [8]) it was 87% (active); in experiment [2] (at 50.0 µM) it was 91.5% (active). Further, the growth inhibition is 40% in experiment [3] (setting [7]); 92% (active) in experiment [3] (setting [8]); 82% (active) in experiment [3] (at 50.0 µM); 14% in experiment [4] (setting [7]); 81% (active) in experiment [4] (setting [8]); 57.2% in experiment [4] (at 50.0 µM). The growth inhibition in experiment [5] (setting [7]) was 22%; in experiment [5] (setting [8]), 91% (active); in experiment [5] (at 50.0 µM) it was 86.4% (active); in experiment [6] (setting [7]), 30%; in experiment [6] (setting [8]), 83% (active); in experiment [6] (at 50.0 µM), 90.7% (active).
As to `COc1ccc(NC(=O)CCC(=O)CC(=O)c2ccncc2)cc1`, the growth inhibition in experiment [1] (setting [7]) was -9%; in experiment [1] (setting [8]) it was 3%; in experiment [1] (at 50.0 µM) it was 3.5%; in experiment [2] (setting [7]), 4%; in experiment [2] (setting [8]) it was -2%; in experiment [2] (at 50.0 µM) it was -8.65%. For the same compound, the growth inhibition was 2% in experiment [3] (setting [7]); -9% in experiment [3] (setting [8]); -6.25% in experiment [3] (at 50.0 µM); -5% in experiment [4] (setting [7]); 2% in experiment [4] (setting [8]); 41.2% in experiment [4] (at 50.0 µM). Also, the growth inhibition in experiment [5] (setting [7]) was -2%; in experiment [5] (setting [8]), 1%; in experiment [5] (at 50.0 µM), 3.25%; in experiment [6] (setting [7]), -1%; in experiment [6] (setting [8]), -5%; in experiment [6] (at 50.0 µM), -14.6%.

Values taken from PubChem BioAssay (NCI).
